# Measurements published in PubChem BioAssay AID504558 (Broad Institute, 2011).
# Screen size: about 350,000 compounds; about 2,400 (0.69%) were called active. This is one part of a sample in which actives are shown more often than they occur. Values without a mark were called inactive. Rule as the data show it: active = inhibition above about 41%; inconclusive = no clear call, values can overlap the other calls; inactive = below that.
# Test: blockers of LMP1-induced NF-kB reporter signal – cell-based, luminescence, single point, primary screen (AID 504558);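 also: 0% = neutral control wells and 100% = reference inhibitor control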
# Details: LMP1-induced NF-kappaB luciferase reporter cells, at 12.5 µM, active compounds read high
row,SMILES,inhibition
1,CSCCC(NC(=O)c1ccco1)C(=O)Nc1cc(C)ccn1 (configuration not stated),-34.2%
2,C/C(=N\Nc1nncc2ccccc12)c1ccc(Cl)c([N+](=O)[O-])c1,-18.4%
3,O=C(N/N=C/c1ccccn1)c1cccc(NC(=O)c2ccc(Cl)cc2)c1,-0.655%
4,O=C(NCc1ccccc1CN1CCCC1)C1CCN(S(=O)(=O)c2ccc(Cl)cc2)CC1,-3.5%
5,Cc1ccc2cc(/C=N/Nc3ccc(C(=O)O)cc3)c(Cl)nc2c1,-63.4%
6,CCOC(=O)C1CCN(C(=O)CC2C(=O)N(Cc3ccccc3)C(C)c3nc4ccccc4n32)CC1 (configuration not stated),14.1%
7,COc1cccc(-c2nnc(NC(=O)c3ccc(S(=O)(=O)N(CC(C)C)CC(C)C)cc3)o2)c1,44.9% (active)
8,O=C(COC(=O)c1ccccc1C(=O)N1CCN(c2ccccc2)CC1)NCc1ccccc1,-5.9%
9,CCOC(=O)C(=Cc1ccccc1)C(=O)c1ccccc1,31.5%
10,CC1C(=O)N(Cc2cn(CC3CCCCC3)nn2)CCS(=O)(=O)N1Cc1ccc(-c2cccc(N(C)C)c2)cc1 (configuration not stated),6.34%
11,COc1cccc2cc(C(=O)N3CCN(C(=O)c4ccccc4)CC3)c(=O)oc12,-0.766%
12,O=C(NCc1ccccc1Cl)C1CCCN1S(=O)(=O)c1ccc(F)cc1 (configuration not stated),45.2% (active)
13,CCCCCC(=O)N1C[C@H](O)[C@@H](n2cc(COC(=O)c3ccccc3)nn2)C[C@@H]1c1ccc(C)cc1,-2.09%
14,O=C(O)CC(SCC(=O)Nc1ccc(Br)cc1)C(=O)O (configuration not stated),-3.51%
15,O=C(CCn1ccc([N+](=O)[O-])n1)Nc1nccs1,-2.16%
16,COc1cc(C=NNC(=O)c2cccnc2)ccc1OC(=O)c1ccccc1F,5.47%
17,C[C@@H]1CN([C@H](C)CO)S(=O)(=O)c2ccc(C#C[C@@H](C)O)cc2O[C@@H]1CN(C)Cc1ccc(-c2ccccc2)cc1,-5.47%
18,Nc1nc(SCc2ccc([N+](=O)[O-])cc2)c2ncn(C3OC(CO)C(O)C3O)c2n1 (configuration not stated),-5.79%
19,COc1ccc(C(C)(C)C)cc1NC(=O)CN(C)C1=NS(=O)(=O)c2ccccc21,-11.2%

row,SMILES,inhibition
1,Nc1cccc(OCCCCCOc2cccc(N)c2)c1,-19.1%
2,C[C@@H]1CN([C@H](C)CO)C(=O)CCCn2nncc2CO[C@@H]1CN(C)S(=O)(=O)c1cccc(C#N)c1,1.72%
3,CC1=C(C(=O)N(C)C)CC(CC(=O)NCCN2CCOCC2)C(=O)N1Cc1ccccc1 (configuration not stated),-6.42%
4,C[C@H](O)[C@@H]1C(=O)N2CCc3c([nH]c4ccccc34)[C@@H]2C[C@@H]1N(C)C(=O)Nc1ccc(F)cc1,3.72%
5,COc1ccc(/C=C2\SC(=S)N(CCC(=O)N3CCOCC3)C2=O)cc1OC,9.24%
6,Cc1ccccc1NC(=O)Cc1nc(COC(=O)C(C)(C)Oc2ccc(Cl)cc2)cs1,-2.11%
7,COCc1nnc(NC(=O)c2ccc3c(c2)OCO3)s1,7.49%
8,CN(C)/C=C1\C=C(c2ccccc2)OC1=O,-8.13%
9,CCOC(=O)C1CCN(C(=O)c2ccc3c(=O)n4nc(Nc5ccccc5CC)sc4nc3c2)CC1,0.7%
10,CCOC(=O)c1cc(-c2sc(NC(=O)c3ccccc3)nc2C)n(Cc2ccccc2)n1,12.1%
11,COc1ccc2c(c1OC)C(=O)OC2Nc1nc(-c2ccccc2)cs1 (configuration not stated),22.9%
12,CCCCCCn1c(=O)n2n(c1=O)C[C@]1(OC(=O)NCc3ccc(OC)c(OC)c3)CN(S(=O)(=O)c3ccc(C)cc3)C[C@]1(O)C2,-11.4%
13,Nc1ccc(C(=O)Nc2ccccc2N)cc1,43.3% (active)
14,CC(C)CCC(=O)Nc1cc(S(=O)(=O)N2CCOCC2)ccc1N1CCCC1,0.721%
15,CC(=O)Nc1ccccc1NC(=O)c1cc(C)cc(C)c1,-2.05%
16,Cc1ccc(-c2nnn(CC(=O)N(Cc3ccco3)C(C(=O)NC(C)(C)C)c3ccncc3)n2)o1 (configuration not stated),54.6% (active)
17,O=C(Cn1ccc([N+](=O)[O-])n1)NCc1cccs1,-5.11%
18,O=C(Nc1nc2ccc([N+](=O)[O-])cc2s1)c1ccc(S(=O)(=O)N2CCCc3ccccc32)cc1,52.5% (active)
19,CCN(C(=O)Nc1cccc2ccccc12)c1ccccc1,2.61%

row,SMILES,inhibition
1,CCN(CC)C(=O)C1=C(C)N(Cc2ccc(OC)cc2)C(=O)C(CC(=O)NCCCCc2ccccc2)C1 (configuration not stated),-3.18%
2,CC1(C2CC2)NC(=O)N(CC(=O)N2CCN(c3ccccc3F)CC2)C1=O (configuration not stated),-9.22%
3,CC(Sc1ccc(S(=O)(=O)N2CCN(C)CC2)cn1)C(=O)NC1CCCC(C)C1C (configuration not stated),-17.5%
4,COc1cc(C(=O)N2CCOC23CCN(Cc2ccccc2)CC3)cc(OC)c1OC,4.75%
5,C[C@H]1CN([C@@H](C)CO)C(=O)CCCn2cc(nn2)CO[C@@H]1CN(C)S(=O)(=O)c1cccs1,5.02%
6,O=C(CN1C(=O)c2ccccc2S1(=O)=O)N1CCc2ccccc21,71.7% (active)
7,COc1ccc(CNc2nccs2)cc1,8.57%
8,COc1cccc(NC(=O)CN(C)C(=O)c2cc(Cl)nc3ccccc23)c1,-0.28%
9,COc1cccc2c1C(=O)c1c(O)c3c(c(O)c1C2=O)CC(O)(C(C)=NNC(=O)c1ccc(Cl)c(Cl)c1)CC3OC1CC(N)C(O)C(C)O1 (configuration not stated),70% (active)
10,C[C@H](CO)N1C[C@H](C)[C@H](CN(C)C(=O)c2ccncc2)OCc2ccccc2-c2c(n(C)c3ccccc23)C1=O,2.77%
11,CCOc1ccc(S(=O)(=O)N2CCN(C(=S)NCC3CCCO3)CC2)cc1 (configuration not stated),-0.069%
12,CC1CCCC(C)N1C(=O)COC(=O)c1ccccc1C(=O)c1ccccc1 (configuration not stated),-3.93%
13,CC(=O)Nc1ccc2c3c(ccc([N+](=O)[O-])c13)CC2,3.38%
14,C[C@H]1CN([C@@H](C)CO)C(=O)CCCn2cc(nn2)CO[C@@H]1CN(C)S(=O)(=O)c1ccc(-c2ccccc2)cc1,1.8%
15,CCN1C(=O)[C@H]2[C@@H](c3ccc(C(F)(F)F)cc3)N[C@]3(CCCN(Cc4ccc(Br)cc4)C3=O)[C@H]2C1=O,33.7%
16,CC(=O)c1ccc(S(=O)(=O)N2CCN(C(=O)/C=C/c3ccc4ccccc4n3)CC2)cc1,-1.62%
17,Cc1cc(C)n(-c2c(F)c(F)c(COC(=O)c3ccccc3)c(F)c2F)n1,-9.15%
18,Cc1ccc(-c2cc(C(=O)N/N=C/C=C/c3ccco3)c3ccccc3n2)cc1C,60.7% (active)
19,Cc1ccc(C(=O)Nc2sc(Cc3ccc4c(c3)OCO4)c(C)c2C(N)=O)cc1,81% (active)
